Laboratory results reported in PubChem BioAssay AID1159580 (chemical genetic matrix, 2015).
“And” between values parts separate entries of the source, which are not always exact repeats. Equal values may be shown once. The campaign covered roughly 5,500 compounds. About 2,000 (36%) were called active. Roughly 18% stayed inconclusive and do not appear here. Rule as the data show it: active = normalized growth mostly below about 0.91 (no sharp cut-off); inconclusive = no clear call, values can overlap the other calls; inactive = mostly above about 0.92. Some of the results follow.

Test: chemical genetic growth profiling, strain panel (AID 1159580);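 also: tested at 20 µM; growth read once vehicle control cultures reached saturation at 30 °C; 1 = growth at the plate median or of vehicle wells; lower values mean less growth of the strain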
Details: S. cerevisiae deletion strains, growth OD
[1] = locus YAL013W, strain DEP1, stronger effect = lower value
[2] = locus YBR229C, strain ROT2, stronger effect = lower value
[3] = locus YDL101C, strain DUN1, stronger effect = lower value
[4] = locus YDR150W, strain NUM1, stronger effect = lower value
[5] = locus YEL061C, strain CIN8, stronger effect = lower value
[6] = locus YGR078C, strain PAC10, stronger effect = lower value
[7] = locus YHR030C, strain SLT2, stronger effect = lower value
[8] = locus YHR087W, strain rtc3, stronger effect = lower value
[9] = locus YJR043C, strain POL32, stronger effect = lower value
[10] = locus YJR075W, strain HOC1, stronger effect = lower value
[11] = locus YLR039C, strain RIC1, stronger effect = lower value
[12] = locus YLR058C, strain SHM2 (second series), stronger effect = lower value
[13] = locus YLR085C, strain ARP6, stronger effect = lower value
[14] = locus YLR262C, strain YPT6, stronger effect = lower value
[15] = locus YML094W, strain GIM5, stronger effect = lower value
[16] = locus YMR219W, strain ESC1, stronger effect = lower value
[17] = locus YMR263W, strain SAP30, stronger effect = lower value
[18] = locus YNL153C, strain GIM3, stronger effect = lower value
[19] = locus YNL298W, strain CLA4 (second series), stronger effect = lower value
[20] = locus YNL322C, strain KRE1, stronger effect = lower value
[21] = locus YNR030W, strain Alg12, stronger effect = lower value
[22] = locus YPL055C, strain LGE1, stronger effect = lower value
[23] = locus YPL241C, strain CIN2, stronger effect = lower value
[24] = locus YPR135W, strain CTF4, stronger effect = lower value

Measured: normalized growth

O=C(NCCSCc1ccco1)Nc1cc(Cl)cc(Cl)c1
active: [1] 0.915 | locus YDL134C, strain PPH21, stronger effect = lower value 0.724 | [11] 0.769 | locus YLR113W, strain HOG1, stronger effect = lower value 0.842 | [14] 0.759 | locus YPL256C, strain CLN2, stronger effect = lower value 0.818
inactive: locus YAR019C, strain CDC15, stronger effect = lower value 0.958 | locus YBL105C, strain PKC1, stronger effect = lower value 0.96 | locus YBR135W, strain CKS1, stronger effect = lower value 0.954 | locus YBR136W, strain MEC1, stronger effect = lower value 0.963 | locus YBR160W, strain CDC28, stronger effect = lower value 0.957 | [2] 0.976 | locus YDL017W, strain CDC7, stronger effect = lower value 0.956 | locus YDL028C, strain MPS1, stronger effect = lower value 0.966 | [3] 0.97 and 0.977 | locus YDL108W, strain KIN28, stronger effect = lower value 0.958 | locus YDL132W, strain cdc53, stronger effect = lower value 0.949 | locus YDL214C, strain PRR2, stronger effect = lower value 0.894 | locus YDR052C, strain DBF4, stronger effect = lower value 0.972 | locus YDR054C, strain cdc34, stronger effect = lower value 0.942 | [4] 0.908 | locus YDR226W, strain ADK1, stronger effect = lower value 0.965 | locus YDR477W, strain SNF1, stronger effect = lower value 0.885 | [5] 0.984 | locus YER123W, strain YCK3, stronger effect = lower value 0.842 | locus YER133W, strain GLC7, stronger effect = lower value 0.895 | locus YFL009W, strain cdc4, stronger effect = lower value 0.956 | locus YFL029C, strain CAK1, stronger effect = lower value 0.951 | locus YFR003C, strain YPI1, stronger effect = lower value 0.962 | locus YFR019W, strain FAB1, stronger effect = lower value 0.897 | locus YFR028C, strain CDC14, stronger effect = lower value 0.956 | locus YGR040W, strain KSS1, stronger effect = lower value 0.893 | locus YGR052W, strain FMP48, stronger effect = lower value 0.967 | [6] 0.957 | locus YGR092W, strain DBF2, stronger effect = lower value 0.914 | locus YHR079C, strain IRE1, stronger effect = lower value 0.853 | locus YHR082C, strain KSP1, stronger effect = lower value 0.866 | [8] 0.966 | locus YHR205W, strain SCH9, stronger effect = lower value 0.86 | locus YIL147C, strain SLN1, stronger effect = lower value 0.955 | locus YJL095W, strain BCK1, stronger effect = lower value 0.815 | locus YJL128C, strain PBS2, stronger effect = lower value 0.928 | locus YJL157C, strain FAR1, stronger effect = lower value 0.893 | locus YJR016C, strain ILV3, stronger effect = lower value 0.96 | [9] 0.932 | locus YJR066W, strain TOR1 (second series), stronger effect = lower value 0.946 | locus YJR066W, strain TOR1, stronger effect = lower value 0.824 | [10] 0.958 | locus YKL048C, strain ELM1, stronger effect = lower value 0.934 | locus YKL067W, strain YNK1, stronger effect = lower value 0.898 | locus YKL101W, strain HSL1, stronger effect = lower value 0.911 | locus YKL193C, strain SDS22, stronger effect = lower value 0.942 | locus YKL203C, strain TOR2, stronger effect = lower value 0.916 | [12] 0.953 | [13] 0.865 | locus YLR133W, strain CKI1, stronger effect = lower value 0.893 | locus YLR403W, strain SFP1, stronger effect = lower value 0.868 | locus YML070W, strain DAK1, stronger effect = lower value 0.879 | [15] 0.918 | locus YMR001C, strain CDC5, stronger effect = lower value 0.954 | locus YMR205C, strain PFK2 (second series), stronger effect = lower value 0.914 | [16] 0.976 | [17] 0.917 | locus YMR277W, strain FCP1, stronger effect = lower value 0.952 | locus YNL006W, strain LST8, stronger effect = lower value 0.951 | locus YNL020C, strain ARK1, stronger effect = lower value 0.879 | [18] 0.97 | locus YNL161W, strain CBK1, stronger effect = lower value 0.96 | locus YNL183C, strain NPR1, stronger effect = lower value 0.845 | locus YNL207W, strain RIO2, stronger effect = lower value 0.943 | locus YNL222W, strain SSU72, stronger effect = lower value 0.953 | [19] 0.879 | locus YNL307C, strain MCK1 (second series), stronger effect = lower value 0.888 | [20] 0.96 | [21] 0.897 | locus YOL078W, strain AVO1, stronger effect = lower value 0.948 | locus YOL136C, strain PFK27, stronger effect = lower value 0.853 | locus YOR061W, strain CKA2, stronger effect = lower value 0.9 | locus YOR119C, strain RIO1, stronger effect = lower value 0.954 | locus YOR231W, strain MKK1, stronger effect = lower value 0.863 | locus YOR329C, strain SCD5, stronger effect = lower value 0.956 | locus YPL031C, strain PHO85, stronger effect = lower value 0.872 | [22] 0.858 | locus YPL153C, strain RAD53, stronger effect = lower value 0.894 | locus YPL204W, strain HRR25, stronger effect = lower value 0.867 | locus YPL209C, strain IPL1, stronger effect = lower value 0.958 | [23] 0.937 | locus YPR025C, strain CCL1, stronger effect = lower value 0.952 | locus YPR106W, strain ISR1, stronger effect = lower value 0.959 | locus YPR111W, strain DBF20, stronger effect = lower value 0.957 | [24] 0.841 | strain NNK1, stronger effect = lower value 0.952 | strain TSCII, stronger effect = lower value 0.954
0.822 (inactive) and 0.683 (active): [7]

O=C(NCCSCc1ccco1)c1ccc(Cl)cc1
inactive: [1] 0.976 | [2] 0.991 | [3] 0.976 | [4] 0.815 | [5] 0.994 | [6] 0.989 | [8] 1 | locus YJL187C, strain SWE1, stronger effect = lower value 1 | [9] 0.975 | [10] 1.05 | locus YKL190W, strain CNB1, stronger effect = lower value 1 | [12] 0.96 | [13] 1 | [15] 0.989 | [16] 0.98 | [17] 0.981 | locus YNL128W, strain TEP1, stronger effect = lower value 0.983 | [18] 0.984 | [19] 0.968 | [20] 0.988 | [21] 0.982 | [22] 0.962 | [23] 0.975 | [24] 1.02
active: [7] 0.587 | [11] 1.31 [resistant] | [14] 1.19 [resistant]
